# Measurements: PubChem BioAssay AID1626 (SRMLSC, 2009)
# Out of some 220,000 compounds screened, about 2,000 (0.91%) were called active. Inconclusive results (about 2%) are left out. Only a sample is shown. Results with a measured potency or affinity are listed apart. Unmarked numbers belong to inactive results. Cut-off read from the data, not from the text of the source: inconclusive = inhibition above about 80% without an active follow-up result; inactive = below that; test concentration not stated here.
# Test: M. tuberculosis H37Rv growth inhibitors, H37Rv strain (AID 1626);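 note: bacteria incubated seven days before Alamar blue readout; 0% = bacteria only wells and 100% = bacteria with antibiotic wells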
# Settings: stronger effect = higher value, concentration not given here
row,Compound,inhibition [%]
1,O=C(O)c1cc(-n2cccc2)ccc1N1CCOCC1,-4.7
2,COc1ccccc1NC(=S)NC1CCCCCC1,-4.57
3,Cc1nn(C)c(C)c1/C=C(/C(=O)C(C)(C)C)n1cncn1,-5.89
4,CN(C)/C=C(/C(=O)c1ccccc1)n1cncn1,-12.5
5,Cc1cccc(Sc2c([N+](=O)[O-])ncn2C)c1,4.79
6,Cn1cnc([N+](=O)[O-])c1Oc1ccc2ccccc2c1,13.9
7,CCS(=O)(=O)c1c([N+](=O)[O-])ncn1C,76.2
8,Cn1cnc([N+](=O)[O-])c1Cl,0.19
9,Cc1cccc(C(=O)N=c2c(C#N)cc3c(=O)n4cccc(C)c4nc3n2Cc2ccco2)c1,-8.85
10,CCN(C(=O)COC(=O)c1cc(S(=O)(=O)Nc2c(C)n(C)n(-c3ccccc3)c2=O)ccc1Cl)C1CCCCC1,-3.86
11,Cc1cccc(NC(=O)CCOc2ccccc2)c1,-1.8
12,Cc1cc(C)n(-c2nc(-c3ccccc3)cs2)n1,4.34
13,O=C(CNC(=O)c1ccco1)OCc1ccc(C(=O)c2ccccc2)cc1,3.51
14,Cc1ccc(C)c(CSCC(=O)NCc2cccs2)c1,-7.19
15,Cc1cccc(N2CCN(Cc3ccoc3)CC2)c1C,2.81
16,Cc1cc(C)n(-c2nc(SCCN(C)C)c3c4c(sc3n2)COC(C)(C)C4)n1,14.6
17,Cc1cc(C)n(-c2nc(SCC(=O)Nc3nccs3)c3c4c(sc3n2)COC(C)(C)C4)n1,23.3
18,Cc1cc(C)n(-c2nc(NCCCN(C)C)c3c4c(sc3n2)CCCC4)n1,17.3
19,Cc1cc(C)n(-c2nc(SCC(=O)O)c3c4c(sc3n2)CCCC4)n1,63.1
20,CC1(C)Cc2c(sc3nc(SCC(=O)O)[nH]c(=O)c23)CO1,-1.16
21,CCCN(CC(=O)Nc1ccc(F)c(F)c1F)Cc1cc(=O)n2ccsc2n1,-1.11
22,O=C(NCc1ccco1)C12CC3CC(C1)CC(C(=O)NCc1ccco1)(C3)C2,-5.09
23,O=c1c2ccccc2nc(-c2cccc(Cl)c2)n1O,66.9
24,O=c1c2ccccc2nc(-c2ccccc2Cl)n1O,2.24
25,CC1CC(C)CN(c2ccc(C(=O)NCc3ccc4c(c3)OCO4)cc2[N+](=O)[O-])C1 (stereo not drawn),13.2

row,Compound,inhibition [%]
1,Cc1ccccc1C(=O)Nc1ccc(C(=O)N/N=C/c2ccc(O)c(Br)c2)cc1,6.55
2,CCOC(=O)N1CCC(NC(=O)C2CCCN(C(=O)c3cc4sccc4n3C)C2)CC1 (stereo not drawn),-2.27
3,O=C(NCCN1CCN(c2ccccc2)CC1)c1cccn2c(=O)c3ccccc3nc12,5.61
4,COCCNc1cc(C)nc2c(-c3ccccc3OC)c(C)nn12,-2.69
5,Cc1cc(NCCC(C)C)n2nc(C)c(-c3ccccc3)c2n1,11.3
6,COc1ccc(CCNc2cc(C)nc3c(-c4ccccc4)cnn23)cc1OC,1.98
7,Cc1cc(Cl)n2nc(C)c(-c3ccc(Cl)cc3)c2n1,0.72
8,CCOC(=O)c1ccc(NC(=O)C2CCN(C(=O)c3ccc(OC)c(OC)c3)CC2)cc1,-6.93
9,O=C(NC1=NCCCCC1)c1cccc2ccccc12,-1.94
10,COc1cccc(CNCCSc2nnnn2C)c1,6.16
11,CCNC(=O)N1CCCC(C(=O)c2ccc3cc(OC)ccc3c2)C1 (stereo not drawn),-5.17
12,COC(=O)c1ccc(CSc2nnc3c(Cl)cc(Cl)cn23)o1,-5.19
13,CCc1ccc(NC(=O)N(Cc2ccco2)C(C)c2cccs2)cc1 (stereo not drawn),0.17
14,CCN(CCCNC(=O)C1CCC(=O)N1C1CCCC1)c1cccc(C)c1 (stereo not drawn),0.34
15,Cc1c(C(=O)Oc2cccc3ccccc23)cnn1-c1ccccc1,27.3
16,COc1ccc(OC(=O)c2c(C)nn(-c3ccccc3)c2C)cc1,-12.3
17,NC(=O)CSc1nnnn1-c1ccc(OC(F)(F)F)cc1,-7.21
18,CCC1=CCN(CCc2c(C)[nH]c3ccccc23)CC1,-0.79
19,NNC(=S)Nc1c(Br)cc(F)cc1Br,-5.67
20,COc1cccc(C2=NC(C)(C)NC(c3ccccc3O)C2)c1 (stereo not drawn),4.8
21,Clc1ccc2nc(-c3ccc4c(c3)OCO4)cn2c1,4.92
22,CCC1(C)N=C(c2ccc3c(c2)OCO3)CC(c2ccccc2O)N1 (stereo not drawn),14.6
23,CCOc1ccccc1C1N=C(c2ccc(OC)cc2)CC(c2ccccc2O)N1 (stereo not drawn),7.98
24,CN1CCC(N(C)CC(=O)Nc2ccccc2N2CCOCC2)CC1,13.7
25,O=C(NCCCO)NC(=S)c1cccc2ccccc12,-0.39

row,Compound,inhibition [%]
1,Cc1cccc(Nc2nnc(SCC(=O)Nc3ccc(C(=O)O)cc3)s2)c1,13.8
2,CCc1ccc(Nc2nnc(SCC(=O)NC(=O)c3cccn3C)s2)cc1,2.04
3,Cc1ccc(C)c(SCC(=O)Nc2cccnc2Cl)c1,18.9
4,Cc1cc(NC(=O)CSc2nnc(Nc3ccccc3C)s2)no1,-2.04
5,CCc1ccc(Nc2nnc(SCC(=O)Nc3ccc(C(=O)O)cc3)s2)cc1,-5.8
6,CCc1ccccc1NC(=O)CN(C)C(=O)CSc1nnc(Nc2cccc(C)c2)s1,6.25
7,CCOC(=O)c1cc2c(ccn2-c2ccc(F)cc2)n1CC(=O)N1CCN(C(=O)c2ccco2)CC1,-1.91
8,Clc1ccccc1CNC1CN2CCC1CC2 (stereo not drawn),5.7
9,CCNc1ncnc2c1cnn2C,-10.7
10,Cc1ccc(SCc2[nH]nc3c2C2(C(=O)Nc4ccc([N+](=O)[O-])cc42)C(C#N)=C(N)O3)cc1 (stereo not drawn),-2.15
11,COc1ccc(CNc2nc3ccccc3n2CCN2CCCCC2)cc1,-0.5
12,CCN(CC)c1ccc(CNc2nc3ccccc3n2CCN2CCOCC2)cc1,6.6
13,Cc1ccc(S(=O)(=O)NCc2ccc(C(=O)N(C)CCC#N)cc2)cc1,4.15
14,Cc1ccc(NC(=O)c2cnccn2)cc1,3.69
15,O=C(Nc1ccc(Cl)c(C(F)(F)F)c1)c1ccco1,10.7
16,O=C(CCNc1cccc(C(F)(F)F)c1)c1ccco1,53.5
17,O=C(COC(=O)CCS(=O)(=O)c1ccc(Cl)cc1)NC1CCCCC1,0.69
18,O=C(CCSc1nnc(-c2ccc(O)cc2)o1)N1CCOCC1,-1.1
19,CCOc1ccc(-c2nnc3ccc(SCC(=O)Nc4cc(C)on4)nn23)cc1,4.14
20,Cc1cc(NC(=O)CSc2nnc(COc3ccccc3)o2)no1,3.02
21,Cc1cc(NC(=O)CSc2nnc(-c3ccc(O)cc3)o2)no1,-6.89
22,Cc1ccc(-c2nnc(SCCC(=O)N3CCOCC3)o2)cc1,77.5
23,COc1cccc(-c2nnc(SCC(=O)Nc3cc(C)on3)n2C)c1,-2.38
24,Cc1cc(NC(=O)CSc2nnc(-c3ccco3)o2)no1,-3.8
25,Cc1cc(NC(=O)CSc2nnc(Cc3ccccc3)o2)no1,-8.58

row,Compound,inhibition [%]
1,COc1cc(OC)c(Nc2cc(C)nc3nc(C)nn23)cc1Cl,10.9
2,COc1ccccc1N1CCN(C(c2ccc(Cl)cc2)c2nnnn2C(C)(C)C)CC1 (stereo not drawn),3.99
3,COc1ccc(-n2c(O)c(C=Nc3c(C)n(C)n(-c4ccccc4)c3=O)c(=O)[nH]c2=O)cc1,6.56
4,CN(c1ccc(C(=O)N2CCN(Cc3ccc4c(c3)OCO4)CC2)cc1)S(=O)(=O)c1ccccc1,7.14
5,O=C(Nc1cccc(NC(=S)NC(=O)c2cccs2)c1)c1ccccc1,-2.28
6,CSc1cccc(NC(=S)N(CCC(C)C)C2CCN(C(C)=O)CC2)c1,-6.61
7,CC(N)C(=O)c1ccco1 (stereo not drawn),-3.4
8,COc1ccccc1NC(=S)NNC(=O)c1cc(C)nn1C,-9.1
9,Cc1cc(NC(=O)CSc2nnc(-c3ccoc3C)o2)no1,4.02
10,Cc1cc(NC(=O)CSc2ccc3c(c2)OCCO3)no1,-5.76
11,O=C(CSc1nnc(-c2ccc(O)cc2)o1)Nc1ccc2c(c1)OCCO2,-0.38
12,Cc1ccc(NCc2nnc(SCC(=O)Nc3cc(C)on3)n2C)cc1,-5.91
13,COc1ccccc1-c1nnc(SCC(=O)Nc2c(Cl)cccc2Cl)o1,-3.32
14,COc1ccc(-c2nnc(SCC(=O)Nc3cc(F)ccc3C)o2)cc1,-6.49
15,COc1ccccc1-n1c(CNc2ccc(F)cc2)nnc1SCC(=O)Nc1cc(C)on1,-4.09
16,COc1ccc(-c2nnc(SCC(=O)Nc3nncs3)o2)cc1,1.2
17,Cc1cccc(NN=C2c3ccccc3-c3ccccc32)c1,1.34
18,Cc1cc(C)nc(SCc2nnc(SCC(=O)Nc3ccc(C)c(C)c3)o2)n1,0.69
19,Cc1ccc(-c2nn3c(C)nnc3s2)cc1NC(=O)c1ccc(-c2ccc(Cl)cc2Cl)o1,-7.97
20,Cc1ccccc1CSCC(=O)NC1CCCC1,3.78
21,Cc1ccccc1NC(=S)N(C)Cc1cn(C)c2ccccc12,2.82
22,O=C(CSc1nnc(-c2ccc(F)cc2)o1)NC1CCCCC1,-0.23
23,COc1ccc(CCNC(=O)CSc2nnc(-c3ccc(F)cc3)o2)cc1OC,-1.7
